{
  "source": "PubChem BioAssay (NCI)",
  "experiment_in_all_cases": "NCI-60 one-dose screen, 48 h (100 = growth as untreated, 0 = no growth, -100 = all killed)",
  "settings_in_all_cases": "10 µM unless noted",
  "key": {"T-47D breast": {"tested_on": "T-47D breast"}, "BT-549 breast": {"tested_on": "BT-549 breast"}, "MDA-MB-435 melanoma": {"tested_on": "MDA-MB-435 melanoma"}, "SW-620 colon": {"tested_on": "SW-620 colon"}, "MCF7 breast": {"tested_on": "MCF7 breast"}, "HCT-116 colon": {"tested_on": "HCT-116 colon"}, "HCC-2998 colon": {"tested_on": "HCC-2998 colon"}, "KM12 colon": {"tested_on": "KM12 colon"}, "MDA-MB-468 breast": {"tested_on": "MDA-MB-468 breast"}},
  "note": "This is part of a sample that, as a whole, favours compounds with a hit. Of some 83,000 tested, about 20% had one in any assay.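 Assay: single dose, 48 h. Readout: percent growth (0 = no net growth; negative = cell death). Active: <10.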 Values without a mark were called inactive. Calls of active or inactive are those of the source.",
  "data": [
    {"compound": "CCOC(=O)/C(F)=C/C1CC1C1CCN(C(=O)OC(C)(C)C)CC1", "note": "(configuration not stated)", "values": [
      {"measurement": "growth", "setting": "T-47D breast", "value": 74.6, "unit": "%"},
      {"measurement": "growth", "setting": "BT-549 breast", "value": 125, "unit": "%"},
      {"measurement": "growth", "setting": "MDA-MB-435 melanoma", "value": 105, "unit": "%"},
      {"measurement": "growth", "setting": "SW-620 colon", "value": 101, "unit": "%"},
      {"measurement": "growth", "setting": "MCF7 breast", "value": 83.9, "unit": "%"},
      {"measurement": "growth", "setting": "HCT-116 colon", "value": 99.1, "unit": "%"},
      {"measurement": "growth", "setting": "HCC-2998 colon", "value": 111, "unit": "%"},
      {"measurement": "growth", "setting": "KM12 colon", "value": 102, "unit": "%"}
    ]},
    {"compound": "COc1ccc(NC(=O)Nc2nc3ccc([N+](=O)[O-])cc3s2)cc1", "values": [
      {"measurement": "growth", "setting": "T-47D breast", "value": "4.2% (active)"},
      {"measurement": "growth", "setting": "BT-549 breast", "value": 17.9, "unit": "%"},
      {"measurement": "growth", "setting": "MDA-MB-435 melanoma", "value": 23, "unit": "%"},
      {"measurement": "growth", "setting": "SW-620 colon", "value": 15, "unit": "%"},
      {"measurement": "growth", "setting": "MCF7 breast", "value": "0.377% (active)"},
      {"measurement": "growth", "setting": "HCT-116 colon", "value": 10.3, "unit": "%"},
      {"measurement": "growth", "setting": "HCC-2998 colon", "value": 19.2, "unit": "%"},
      {"measurement": "growth", "setting": "KM12 colon", "value": "3.81% (active)"},
      {"measurement": "growth", "setting": "MDA-MB-468 breast", "value": "-7.85% (active)"}
    ]},
    {"compound": "COc1ccc(NC(=O)Cn2c(/C=C/c3cccc(OC)c3)nc3ccccc3c2=O)cc1", "values": [
      {"measurement": "growth", "setting": "T-47D breast", "value": "-15% (active)"},
      {"measurement": "growth", "setting": "BT-549 breast", "value": 73.8, "unit": "%"},
      {"measurement": "growth", "setting": "MDA-MB-435 melanoma", "value": 59.1, "unit": "%"},
      {"measurement": "growth", "setting": "SW-620 colon", "value": 41.2, "unit": "%"},
      {"measurement": "growth", "setting": "MCF7 breast", "value": 30.4, "unit": "%"},
      {"measurement": "growth", "setting": "HCT-116 colon", "value": 13.9, "unit": "%"},
      {"measurement": "growth", "setting": "HCC-2998 colon", "value": 92.5, "unit": "%"},
      {"measurement": "growth", "setting": "KM12 colon", "value": 82.5, "unit": "%"}
    ]},
    {"compound": "Cc1ccc(C(=O)Nc2cc(-n3ccnc3)cc(C(F)(F)F)c2)cc1-n1cc(-c2cnc3cccnn23)nn1", "values": [
      {"measurement": "growth", "setting": "T-47D breast", "value": 113, "unit": "%"},
      {"measurement": "growth", "setting": "BT-549 breast", "value": 247, "unit": "%"},
      {"measurement": "growth", "setting": "MDA-MB-435 melanoma", "value": 63.4, "unit": "%"},
      {"measurement": "growth", "setting": "SW-620 colon", "value": 81.9, "unit": "%"},
      {"measurement": "growth", "setting": "MCF7 breast", "value": 101, "unit": "%"},
      {"measurement": "growth", "setting": "HCT-116 colon", "value": 55.1, "unit": "%"},
      {"measurement": "growth", "setting": "HCC-2998 colon", "value": 86.3, "unit": "%"},
      {"measurement": "growth", "setting": "KM12 colon", "value": 80.1, "unit": "%"}
    ]},
    {"compound": "c1n[nH]cc1-c1nc2ccc3cn[nH]c3c2c2c1CCCC2", "values": [
      {"measurement": "growth", "setting": "T-47D breast", "value": 74.7, "unit": "%"},
      {"measurement": "growth", "setting": "BT-549 breast", "value": 97.1, "unit": "%"},
      {"measurement": "growth", "setting": "MDA-MB-435 melanoma", "value": 94.8, "unit": "%"},
      {"measurement": "growth", "setting": "SW-620 colon", "value": 109, "unit": "%"},
      {"measurement": "growth", "setting": "MCF7 breast", "value": 78.7, "unit": "%"},
      {"measurement": "growth", "setting": "HCT-116 colon", "value": 89.5, "unit": "%"},
      {"measurement": "growth", "setting": "HCC-2998 colon", "value": 104, "unit": "%"}
    ]},
    {"compound": "COc1ccc(N=Nc2c(N)nn3c(N)c(C#N)c(-c4ccc(F)cc4)nc23)cc1", "values": [
      {"measurement": "growth", "setting": "T-47D breast", "value": 55.7, "unit": "%"},
      {"measurement": "growth", "setting": "BT-549 breast", "value": 49.3, "unit": "%"},
      {"measurement": "growth", "setting": "MDA-MB-435 melanoma", "value": 86.2, "unit": "%"},
      {"measurement": "growth", "setting": "SW-620 colon", "value": 88.6, "unit": "%"},
      {"measurement": "growth", "setting": "MCF7 breast", "value": 57.1, "unit": "%"},
      {"measurement": "growth", "setting": "HCT-116 colon", "value": 46.4, "unit": "%"},
      {"measurement": "growth", "setting": "HCC-2998 colon", "value": 66.7, "unit": "%"},
      {"measurement": "growth", "setting": "KM12 colon", "value": 56.7, "unit": "%"}
    ]},
    {"compound": "CCCCCCCCc1ccc(C(=O)Nc2cccc(O)c2)cc1", "values": [
      {"measurement": "growth", "setting": "T-47D breast", "value": 67.7, "unit": "%"},
      {"measurement": "growth", "setting": "BT-549 breast", "value": 51.2, "unit": "%"},
      {"measurement": "growth", "setting": "MDA-MB-435 melanoma", "value": 50.5, "unit": "%"},
      {"measurement": "growth", "setting": "SW-620 colon", "value": 93.5, "unit": "%"},
      {"measurement": "growth", "setting": "MCF7 breast", "value": 60.3, "unit": "%"},
      {"measurement": "growth", "setting": "HCT-116 colon", "value": 65, "unit": "%"},
      {"measurement": "growth", "setting": "HCC-2998 colon", "value": 109, "unit": "%"},
      {"measurement": "growth", "setting": "KM12 colon", "value": 54.3, "unit": "%"},
      {"measurement": "growth", "setting": "MDA-MB-468 breast", "value": 90.9, "unit": "%"}
    ]}
  ]
}
